# High-throughput results: PubChem BioAssay, National Center for Advancing Translational Sciences (NCATS)
# FMDV antiviral: High Throughput Screening for Foot and Mouth Disease Virus Antivirals | hit rate 1.2% among 410,000 | FMDV antiviral cell-based qHTS | AID 1159524, 2015 | Potency, µM (top dose mostly 57.9 µM), inactives show top-dose activity change, negative = inhibition, hits mostly inhibitors; calls by dose curve; tested in HEK293T cells; note: read-out not given here; potency is the fitted concentration of half-maximal effect; % is set by controls: 0 for no effect and ±100 for the full control effect; nearly all actives have a fitted effect of over 45% in size
# HCV inh: qHTS Assay for Inhibitors of Hepatitis C Virus (HCV); AID 651820, 2012; hit rate 3.4% among 340,000; Huh7.5.1 HCVcc-Cre infection, luciferase reporter, 44 h; Potency, µM (titrated, usually from 41.8 µM), inactives show at the highest dose activity change, negative = inhibition, actives largely listed as inhibitors; active = well fitted inhibition curve with a large enough effect; inconclusive = small, poorly fitted or top-dose-only effect, or another doubt; inactive = no such curve, though single readings can be large or run the other way; note: potency is the fitted concentration of half-maximal effect; % is set by controls: 0 for no effect and ±100 for the full control effect
#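 Infectious HCV cell culture screen: compound-treated cells (1,000/well, pre-plated 4 h) are infected with HCVcc-Cre at roughly 0.5 moi and grown 44 h. Infection is quantified by luciferase signal after 15 min substrate incubation at room temperature.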
# LASV entry inh: qHTS for Inhibitors of binding or entry into cells for Lassa Virus. hit rate 1.2% among 300,000. Lassa virus pseudotype entry inhibition, cell reporter. Potency, µM (series often up to 37.9 µM), without a hit: at the top dose activity change, negative = inhibition, most hits filed as inhibitors; calls by dose curve; tested in HEK293 cells; note: potency is the fitted concentration of half-maximal effect; % is set by controls: 0 for no effect and ±100 for the full control effect; nearly all actives have a fitted effect of over 50% in size
# Shiga inhibitor: A qHTS for Small Molecule Inhibitors of Shiga Toxin; Vero cells, Shiga toxin protein synthesis inhibition reporter; inhibition, % at 38.7 µM; hit rate 9.2% among 290,000; in the data active = inhibition mostly above about 28%, no sharp cut-off; inactive = mostly below about 43%; note: 0% is about no effect
# MARV entry inh: qHTS for inhibitors of binding or entry into cells for Marburg Virus; Marburg virus pseudotyped entry inhibition, cell reporter; Potency, µM (titrated, usually from 37.8 µM), without a hit: at the highest dose activity change, negative = inhibition, hits mostly inhibitors; hit rate 1.8% among 300,000; calls by dose curve; tested in HEK293 cells; note: potency is the fitted concentration of half-maximal effect; % is set by controls: 0 for no effect and ±100 for the full control effect
# CHX counter: Cycloheximide Counterscreen for Small Molecule Inhibitors of Shiga Toxin; cell reporter, cycloheximide protein synthesis inhibition counterscreen; max response, %; hit rate 12% among 300,000; in the data active = max response mostly above about 13%, no sharp cut-off; inactive = mostly below about 14%; note: read at 38.3 µM for the half of the compounds with a filed dose; 0% is about no effect
# * = called active by the depositor; u = inconclusive; x = no result given; + = active, no number; [ ] = remark or other dose. Hits are enriched below; roughly 13% of the tested compounds scored in any of these assays.
SMILES,FMDV antiviral,HCV inh,LASV entry inh,Shiga inhibitor,MARV entry inh,CHX counter
COc1cc(NC(=O)c2ccc(Br)o2)ccc1NC(=O)c1ccccc1Cl,0%,10µM*,u,12,-10%,9
Cc1c(C(=O)NCCC2=CCCCC2)oc2ccc(S(=O)(=O)N3CCC4(CC3)OCCO4)cc12,18µM*,13µM*,u,-9,u,1
COC(=O)c1ccccc1OCCCOc1ccc(C)cc1OC,x,x,x,46,-2%,16
CCn1ccc2cc(S(=O)(=O)N3CCC(C(=O)NCCc4ccc(SC)cc4)CC3)ccc21,-19%,x,-4%[46.1 µM],x,x,x
COc1cc(C(=O)NC(=S)Nc2ccc(Cc3ccncc3)cc2)cc(OC)c1OC,-17%,u,x,-10,x,-3
Cc1cc(-c2ccc(C(C)C)c(S(=O)(=O)NCc3ccco3)c2)on1,61%,u,x,34*,x,30*
CC(NC(=O)Cc1ccc(S(=O)(=O)N2CCOCC2)s1)c1ccc(Cl)cc1Cl (configuration not stated),-20%,-3%,1%,x,u,x
O=C(NC(Cc1ccccc1)C(=O)O)/C(=C/c1ccco1)NC(=O)c1cccc(Br)c1 (configuration not stated),-10%,31%,5%,4,u,-2
COc1ccc(CNc2ccc(Cl)cc2)cc1Cn1ccnc1,u,u,-15%,-5,u,5
Cc1cccc(-c2cc3nc(C)cc(NCCCN(C)C)n3n2)c1,10%,2.5µM*,u,-12,u,-2
O=C(OCCOc1ccc(Cl)cc1)c1cc(S(=O)(=O)N2CCCCC2)ccc1N1CCOCC1,u,3.5µM*,x,x,x,x
Nc1c(C(=O)Nc2ccc(Cl)c(C(=O)O)c2)sc2nc3c(cc12)CCCC3,0%,3%,u,8,-15%,18
COc1ccc(-c2cc(C(F)(F)F)n3nc(C(=O)Nc4cccc(Cl)c4C)cc3n2)cc1,-12%,x,u,x,u,x
Cc1nc(C(F)(F)F)nc(Nc2ccc(N=Nc3ccccc3)cc2)c1C#N,10%,1%,13%,-6,u,1
COc1ccc2nc3sc(C(=O)N4CCN(c5ccccc5)CC4)cc3cc2c1,21%,x,1%[46.1 µM],x,-14%[46.1 µM],x
CC(=O)N(C)c1ccc(NS(=O)(=O)Cc2ccccc2)cc1,7%,-6%,2%,63*,21%,27*
COc1ccc(Oc2ncc3nc(C)c(=O)n(C4CC4)c3n2)cc1,-7%,x,x,x,x,x
CC(=O)[O][Hg][c]1ccccc1,4.5µM*,x,x,x,x,x
CC(=O)Oc1ccc(C(=O)Cc2ccc3ccccc3n2)c(O)c1C,27%,u,13%,+,4%,26*
CCCOc1cccc(C(=O)Nc2ccc(-c3nc4ccccc4o3)cc2)c1,-7%,x,-17%[46.1 µM],x,x,x
COc1cc(OC)cc(C(=O)NC(=S)Nc2ccc3[nH]c(=O)[nH]c3c2)c1,-6%,21%,-6%,19,2%[46.1 µM],-7
CCOC(=O)Cn1nc(/C=C/c2ccc(C(C)C)cc2)ccc1=O,-20%,-12%,u,33,u,9.7*
Cc1ccc(NC(=O)CSCc2cc(=O)n3nc(C4CC4)sc3n2)cc1,-10%,11%,x,-3,x,-7
N#Cc1cccn1-c1nccc(-c2cccs2)n1,21%,u,1%[46.1 µM],77*,-18%[46.1 µM],29*
CCCCCCN1C[C@@H](n2cc(COC(=O)c3ccccc3)nn2)[C@H](O)C[C@H]1c1ccccc1,x,x,13%[46.1 µM],x,x,x
SMILES,FMDV antiviral,HCV inh,LASV entry inh,Shiga inhibitor,MARV entry inh,CHX counter
Oc1ccc(Br)cc1/C=N/Nc1nc(N2CCCCC2)nc(N2CCOCC2)n1,-18%,u,-20%[46.1 µM],-10,2.5µM*,2
Cc1ccccc1OCc1csc(N)n1,21%,8%,x,33,x,16*
O=C(O)c1ccc(N/N=C/C2=Cc3ccccc3OC2)cc1,13%,21%,x,73*,x,41*
CC(C)CN(C)Cc1c(C(=O)N2CCc3ccccc3C2)nc2ccc(Cl)cn12,-16%,u,-5%,-9,11µM*,1
CCc1cccc(N=c2c([N+](=O)[O-])nn(-c3ccc(Cl)cc3)n2O)c1,-27%,u,29%[14.3 µM],21,u,2
CC(C)(C)NC(=O)CSc1nc2ccc(NC(=O)CSc3nnnn3Cc3ccccc3)cc2s1,14µM*,2µM*,u,-3,8.9µM*,-3
O=C(Nc1ccc(CN2CCCCC2)cc1)c1ccc2c(c1)OCO2,18%,-2%,-11%,34*,20%,20*
Cc1cc2n(n1)C(c1ccccc1)CC(c1ccc(Br)cc1)=N2 (configuration not stated),16%,-25%,-1%,29*,-34%,37*
COc1ccc2c(c1)c(CC(=O)Nc1nnc(C3CC3)s1)c(C)n2C(=O)c1ccc(Cl)cc1,5%,14%,u,-7,3.2µM*,8
CC(C)(C)c1ccc(-n2ncc3c2CCCC3NC(=O)c2csnn2)cc1 (configuration not stated),-22%,5%,-11%,12,0%,5
CN(Cc1nc2ccccc2c(=O)[nH]1)C(=O)c1cc2c(s1)CCCCC2,-16%,0%,-4%[46.1 µM],x,8%[46.1 µM],x
C[C@@H]1CC[C@]2(O[C@@H](CCO)C[C@@H](O)[C@@H]2O)O1,7%,22%[8.37 µM],x,-8,x,-2
COC1CCN(C(=O)C2CCC(=O)N(C3CCCCCC3)C2)CC1 (configuration not stated),32%,11%,x,52*,x,36*
COc1cc(CNc2ccc(O)cc2)cc(Br)c1OCc1ccccc1,-14%,u,x,-4,x,-2
CCc1cccc(NS(=O)(=O)c2ccc3c(c2)N(CC(=O)OC)C(=O)CS3)c1,7%,x,11%[46.1 µM],x,x,x
COc1ccccc1OCc1ccc(C(=O)NCc2cccnc2)o1,4%,-4%,-11%,-9,-12%[46.1 µM],-2
COc1ccc(NC(C)=O)cc1NC(=O)c1cccc(S(=O)(=O)N2CCN(Cc3ccccc3)CC2)c1,-17%,-24%,-9%,x,-4%,x
CN1CCN(NC(=O)C23CC4CC(CC(C4)C2)C3)CC1,-11%,10%,x,-12,0%,-2
CCc1ccc(C(=O)NCc2ccc(Cl)cc2Cl)cc1,31%,-10%,1%,47,u,14
O=C1/C(=C\Nc2ccc(Cl)cc2)CCN1c1ncccn1,17%,4%,-17%,89*,u,23*
